High-throughput results: PubChem, National Center for Advancing Translational Sciences (NCATS)
This is a sample that favours compounds with a hit; in the whole collection about 12% have one here.
BAZ2B inh – BAZ2B (human) inhibition; AlphaScreen BAZ2B-H3K14Ac peptide displacement; Potency, µM (titrated, usually from 114 µM), actives largely listed as inhibitors; Q9UIF8; hit rate 4.4% among 360,000; further: nearly all actives have a fitted effect of over 60% in size
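AlphaScreen displacement of biotin-H3(5-23)K14Ac peptide (50 nM final) from BAZ2B (50 nM final) in PBS pH 7.4, 0.01% Tween-20; complex preformed 30 min RT, then compounds (top 110 uM) 30 min RT, beads 20 min dark.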
Sfp PPTase inh – Sfp phosphopantetheinyl transferase inhibition; Q9F4F7; hit rate 3.5% among 310,000; Biochemical Sfp PPTase activity, qHTS; Potency, µM, hits mostly inhibitors;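 further: the enzyme is Sfp with the accession as filed and its product quenches rhodamine fluorescence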
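Reaction rates are the 30-min fluorescence difference (ex 525, em 598 nm) in wells containing 15 nM Sfp, 5 uM rhodamine-CoA and 12.5 uM BHQ-2-YbbR at pH 7.6 with 10 mM MgCl2.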
HP1b chromo inh – blocks HP1-beta chromodomain binding to methylated histone tails | P83916 | AlphaScreen HP1-beta / biotin-H3K9me3 peptide binding | Potency, µM (series often up to 114 µM), usual class: inhibitors | hit rate 0.56% among 390,000; further: nearly all actives have a fitted effect of over 70% in size
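AlphaScreen: HP1-beta (50 nM) preformed 30 min with biotin-H3(1-18)K9me3 peptide (50 nM) in PBS pH 7.4, 0.01% Tween-20. Compound added for 30 min at RT, then streptavidin donor/nickel chelate acceptor beads (10 ug/mL) for 30 min.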
G9a inh – G9a (human) methyltransferase inhibition. Potency, µM (top dose mostly 102 µM), actives largely listed as inhibitors. G9a H3K9 monomethylation, AlphaScreen, 2 h. hit rate 8.8% among 350,000. Q96KQ7; further: nearly all actives have a fitted effect of over 75% in size
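Step 1: enzyme (final 20 nM) with compound, 15 min RT. Step 2: substrate peptide 500 nM and SAM 20 uM, 2 h RT. Step 3: anti-H3K9me1 antibody and AlphaScreen beads, 10 min, then plate read.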
JMJD2A Tudor – blocks the human JMJD2A Tudor domain; hit rate 4.4% among 390,000; AID 504339; O75164; Potency, µM (series often up to 114 µM), actives largely listed as inhibitors; AlphaScreen JMJD2A-Tudor / H3K4me3 peptide binding; further: nearly all actives have a fitted effect of over 50% in size
L3MBTL1 inh – blocks human L3MBTL1 | hit rate 0.66% among 230,000 | AID 485360 | AlphaScreen L3MBTL1–H3K9me1 peptide binding | Potency, µM (highest dose often 57.1 µM), most hits filed as inhibitors; further: nearly all actives have a fitted effect of over 60% in size
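Displacement of a biotinylated histone H3(1-15) peptide monomethylated at Lys9 (75 nM) from L3MBTL1 (50 nM) was measured by AlphaScreen after a 30 min room-temperature compound incubation; cefsulodin titration served as intraplate control.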
Hits are given with their value; 0 = inactive; ? = inconclusive; - = not tested or not shown; ! = not active in a repeat; [ ] = another dose, or the depositor's remark. The call rests on the fitted dose curve; in most records, active means well fitted curve in the direction sought with a large enough effect; inconclusive means small, poorly fitted or top-dose-only effect, or another doubt; inactive means no such curve, though single readings can be large; an effect the other way counts as inactive or inconclusive.

SMILES	BAZ2B inh	Sfp PPTase inh	HP1b chromo inh	G9a inh	JMJD2A Tudor	L3MBTL1 inh
Cc1ccccc1-c1noc(-c2ccccc2C(=O)NCc2ccco2)n1	0	45µM	?	?	0	0
COC(=O)c1ccc(CSc2nc3ccccc3c(=O)n2Cc2ccco2)o1	0	0	0	39.8µM	0	0
COc1ccc(Nc2nc(NC(C)(C)C)nc(N3CCCC3)n2)c(OC)c1	35µM	0	?	40µM	28µM	-
Cc1ccc(Cl)cc1NC(=O)COC(=O)c1ccc(N2CCCC2)c([N+](=O)[O-])c1	0	0	-	0	-	0
CCOC(=O)C(=NC1CCS(=O)(=O)C1)NNc1cc(Cl)ccc1Cl (stereo unspecified)	?	0	?	?	?	-
COc1ccc(NC(=O)N2CC3(CCN(C(=O)c4cnccn4)CC3)C2)cc1	-	0	-	0[12.7 µM]	-	-
N#CCc1c(C#N)c(N)nc(N2CCCC(O)C2)c1C#N (stereo unspecified)	0	0	0	?	0	0
CCOc1ccccc1OCC(=O)Nc1cc2c(cc1C(=O)O)OCCCO2	0	79.4µM	0	25.1µM	0	-
Cc1c(N=Cc2ccc(O)c(Br)c2)cccc1[N+](=O)[O-]	0	0	0	?	0	0
COc1cccc(C(=O)N2CCN(Cc3ccccc3C(F)(F)F)CC2)c1	28µM	56µM	?	3.5µM	0[11.4 µM]	0
Nc1nnnn1/N=C/c1ccccc1OCc1ccc(Cl)cc1	0	0	0	0	0	0
Brc1ccccc1OCCNCc1ccccc1	50µM	0	?	7.9µM	?	-
C/C(Cc1ccccc1)=N\NC(=O)CNC(=O)c1ccc(Cl)cc1Cl	0	0	0	0	0	0
S=c1[nH]nc(-c2ccccn2)n1/N=C/c1cccc2ccccc12	28µM	0	?	0.4µM	5.6µM	32µM
CCCCCC(C)N (stereo unspecified)	-	0	-	0[2.33 µM]	-	-
CC(C)N1C/C(=C/c2ccsc2)C(=O)/C(=C/c2ccsc2)C1	44.7µM	?	0	?	?	0
CC(C)NC[C@@H](O)COc1cccc2ccccc12	0	0	0	0	0	0
CC(/C=N/n1cnnc1)=C\c1ccco1	0	0	0	?	0	0
CCC(CO)Oc1cc(NCc2ccc(O)cc2)c2ncn(C(C)C)c2c1 (stereo unspecified)	-	-	0	-	?	0
C[n+]1cccc2c(Br)ccc([O-])c21	0	56µM	0	-	0	?
CC(=O)Nc1ccc(NC(=O)CSc2nccn2Cc2ccc(Cl)cc2)cc1	?	0	0	0	0	-
COc1ccc(CN2CN(S(=O)(=O)c3cccs3)c3nc4ccccc4nc32)cc1	0	0	0	0	0	0
COc1cc(CC(=O)Nc2ccc(S(=O)(=O)N(C)C)cc2)cc(OC)c1OC	0	0	0	50.1µM	0	0
CCc1ccccc1NC(=S)NCC1CCN(c2ccc(OC)cc2)C1 (stereo unspecified)	22.4µM	0	12.6µM	?	35.5µM	-
CCN1C(=O)[C@H]2[C@H]3[C@H](O)[C@H](O)C/C(=N/OC[C@@H](O)COCc4ccco4)[C@@H]3CC[C@@H]2C1=O	-	0	-	-	-	-
SMILES	BAZ2B inh	Sfp PPTase inh	HP1b chromo inh	G9a inh	JMJD2A Tudor	L3MBTL1 inh
COc1ccc(N=Nc2ccc3ccccc3c2)c(O)c1	5.62µM	?	3.16µM	10µM	10µM	?
COc1cccc(C(=O)N2CCN(C(=O)c3cccc4ccccc34)CC2)c1OC	-	0	0	0	0	0
COc1ccc(-c2csc(NC(=O)c3c(C)noc3C)n2)cc1	0	-	0	0[12.7 µM]	0	0
O=C(Cc1cccs1)Nc1c(C(=O)Nc2ccc(F)cc2)oc2ccccc12	0	-	0	0	0	-
CCN1CCN(c2cc(C)c3cc(NC(=S)N4CCC5(CC4)OCCO5)ccc3n2)CC1	0	0	0	?	0	-
O=C(/C=C/c1ccccc1)c1ccc(NC2=NCCCS2)cc1	?	0	0	?	?	0
C=CCOc1ccccc1CNc1ccc2[nH]c(=O)[nH]c2c1	56µM	0	?	28µM	?	0
S=c1[nH]nc(COc2ccc(Cl)cc2)n1-c1ccc(Cl)cc1	?	0	0	0[0.501 µM]	?	0[2.29 µM]
COCCN=c1scc(-c2cc(OC)c(OC)c(OC)c2)n1/N=C/c1c(C)[nH]c2ccccc12	11.2µM	0	?	?	20µM	?
